# In article PMC7819943, “Rice protein-binding microarrays: a tool to detect cis-acting elements near promoter regions in rice”:
# Whole data set: some 68,000 sequences, median “fluorescence intensity (a.u.)” near 9,100, cut for the highest 2% near 16,000. Many of the other results were omitted from the sample, so the highest values are more common in it than they were.
# Target: OsWRKY34 (Oryza sativa, UniProt Q0JBA9 1-250)
# Experiment: protein-binding microarray (RPBM); PBS, 2% BSA, 51.3 ng/ul salmon testes DNA, 50 uM zinc acetate, 200 nM TF, 25 C, 1 h; high values mean tight binding
# Settings: protein: recombinant; tags: N-terminal polyhistidine and DsRed monomer fusion (pET32a); label: CyDye5-dUTP incorporated in the synthesized complementary strand; 3' TTTTT single-stranded linker to array surface; dsDNA, one strand shown
# In short: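 Transcription factors were made in E. coli BL21-CodonPlus as N-terminal fusions to a polyhistidine tag and DsRed, then purified on Ni–NTA. After primer extension with Cy5-dUTP and blocking with 2% BSA, a custom Agilent array was exposed for 1 h at 25 °C to 200 nM protein in PBS, 2% BSA, salmon testes DNA and 50 µM zinc acetate. Washed arrays were scanned on an Axon 4000B, and the binding signal is per-feature fluorescence intensity in arbitrary units.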
# Chain of OsWRKY34 (Q0JBA9 entry or part of it): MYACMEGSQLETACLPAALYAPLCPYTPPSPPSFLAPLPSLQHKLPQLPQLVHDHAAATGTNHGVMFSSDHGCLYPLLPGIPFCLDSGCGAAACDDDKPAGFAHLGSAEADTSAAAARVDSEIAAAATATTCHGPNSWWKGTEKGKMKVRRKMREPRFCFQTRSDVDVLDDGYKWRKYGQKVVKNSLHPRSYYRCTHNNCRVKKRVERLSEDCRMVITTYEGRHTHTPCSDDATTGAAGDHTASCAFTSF
row,Sequence,binding signal
1,CAATGGAGGGGTGTTTTTTTTTCTATTTTTCTAAATAATTCGGAGTCACCTAGTGCAG,14800 fluorescence intensity (a.u.)
2,CCCACACCACCTCGCCCAATTAAACCCTCACCCATTCTTTCGGAGTCACCTAGTGCAG,9140 fluorescence intensity (a.u.)
3,TCGAAATGTTTGACACCGTTGACTTTTTAGCACATGTTTACGGAGTCACCTAGTGCAG,19000 fluorescence intensity (a.u.)
4,TCCTTCCATCTCTCTGCTCACTTCACTTCACCTTCCAATGCGGAGTCACCTAGTGCAG,9020 fluorescence intensity (a.u.)
5,TACTGTCTGTCAACACACTTCATGATTTCTCATCAAATATCGGAGTCACCTAGTGCAG,10400 fluorescence intensity (a.u.)
6,CTTGCTCTCCTCTCTCGTGCTCCATCGATCGATCGATCTCCGGAGTCACCTAGTGCAG,9660 fluorescence intensity (a.u.)
7,TTGGCGAGCGAGCTGTGTGGTGGTGGTGGTGGGTGAGTGGCGGAGTCACCTAGTGCAG,13600 fluorescence intensity (a.u.)
8,GTGGCGGCGGAGGAGGTGGGATGGGGATTTGATGATGGCCCGGAGTCACCTAGTGCAG,8320 fluorescence intensity (a.u.)
9,ATTATAAGTTGTTTCTTCTTAGGTTGTGTTTAGTTCCTTGCGGAGTCACCTAGTGCAG,9250 fluorescence intensity (a.u.)
10,TTTATACATATGTGTTTATCATACCTCACGTGTCGTATATCGGAGTCACCTAGTGCAG,8040 fluorescence intensity (a.u.)
11,CTTCTTCCATCCAACCCATTGCATGGTGTATTTTCCATATCGGAGTCACCTAGTGCAG,8320 fluorescence intensity (a.u.)
12,CCCATTCTAGATATTAACTACTAATCTGACTCTATTTTTTCGGAGTCACCTAGTGCAG,8880 fluorescence intensity (a.u.)
13,CGCGCCCTCCTCCGCCGCCGCTCGCCGCCGTTCGTCTCCGCGGAGTCACCTAGTGCAG,9840 fluorescence intensity (a.u.)
14,ACGTGTTTGACCATTCGTTTTATTCAAATCATTTAAGTAACGGAGTCACCTAGTGCAG,9230 fluorescence intensity (a.u.)
15,TGTGTGGTAGTTCGGGGTGGACCTACTTCTAATTATTGGGCGGAGTCACCTAGTGCAG,14100 fluorescence intensity (a.u.)
16,TGTTATATTTGTATTTGTGCTTTGCTTCTTCTAGGCTTTTCGGAGTCACCTAGTGCAG,8740 fluorescence intensity (a.u.)
17,AAAGTTTTTTGTCGTTGTTTGTTTTCCAGTATTTGCTTTTCGGAGTCACCTAGTGCAG,18000 fluorescence intensity (a.u.)
18,TCCACCTCCTAGCGAAATGCATGGTTGGCCAAACAACACACGGAGTCACCTAGTGCAG,8300 fluorescence intensity (a.u.)
19,GGTTTTTATGGGGTTGCTCTTTGATTTTTTTTTTCTCCTGCGGAGTCACCTAGTGCAG,12200 fluorescence intensity (a.u.)
20,GTGGGCATGATTTTCTTCTGTTTTCTCGTTTTAATTTTTTCGGAGTCACCTAGTGCAG,20100 fluorescence intensity (a.u.)
21,CCGCCATCGCCGCCGCCATCCGTTGACCATGGCTTCAGCCCGGAGTCACCTAGTGCAG,18900 fluorescence intensity (a.u.)

row,Sequence,binding signal
1,GTTTCGTGGTGGTTGCTGGGCTTTTCGTTGGCGTGGGTGGCGGAGTCACCTAGTGCAG,11500 fluorescence intensity (a.u.)
2,CTCTGTTTCTAAATATTTGACACCATTGACTTTTTAGCATCGGAGTCACCTAGTGCAG,10900 fluorescence intensity (a.u.)
3,TTTTTCTCGGTAATTTTGTGATTGGTCTACTCCTACAAAACGGAGTCACCTAGTGCAG,8290 fluorescence intensity (a.u.)
4,CAATGTTGTCTTGACTTTTTTTTAACGTTTAACCATTTGTCGGAGTCACCTAGTGCAG,8940 fluorescence intensity (a.u.)
5,TCCCTAAATGTTTGACACCGTTGACCTTTTTAAAACATTTCGGAGTCACCTAGTGCAG,17800 fluorescence intensity (a.u.)
6,GGCACGCTACTACTCCTACTATATGATAAAAAAACACTACCGGAGTCACCTAGTGCAG,8150 fluorescence intensity (a.u.)
7,ATTTTCATTTGGTTGGTGTGGTTATCTCTTTTTTCATTTACGGAGTCACCTAGTGCAG,20700 fluorescence intensity (a.u.)
8,TACCGATGGGGCTCTTATACTCCAACTCTTGCCCTGTTTACGGAGTCACCTAGTGCAG,9020 fluorescence intensity (a.u.)
9,GTAGCATGCTTCTATCCTGTCCCGGTGTTTGTCGTACATTCGGAGTCACCTAGTGCAG,10200 fluorescence intensity (a.u.)
10,TTCCCCACCACCACCAACCCAGACCGGCCGCGGCCTATATCGGAGTCACCTAGTGCAG,8270 fluorescence intensity (a.u.)
11,TTTTGTGTATGTTTCGGTGGGAATTTGAGGGTTGTGTTTTCGGAGTCACCTAGTGCAG,14200 fluorescence intensity (a.u.)
12,TTCACACACGAGTAATTGCAGCCTTGCTTTCTCGAAAAAACGGAGTCACCTAGTGCAG,17100 fluorescence intensity (a.u.)
13,TCATGGGCGGGTTGAGCAATGTTTCTTGTGATTAGTCTCACGGAGTCACCTAGTGCAG,16300 fluorescence intensity (a.u.)
14,CTCTAACAGTCTGCTATTATATCTGCTCTCATGCGTCATCCGGAGTCACCTAGTGCAG,11100 fluorescence intensity (a.u.)
15,GCCGTTAACTTTTTTAAATATGTTTGACCGTTCGTCTTATCGGAGTCACCTAGTGCAG,10800 fluorescence intensity (a.u.)
16,ATTTTACTCTTTTGACTATATTGGTTCGGTTGAAGTTTTACGGAGTCACCTAGTGCAG,23100 fluorescence intensity (a.u.)
17,ACCATGGGCGCACACGCTTCACTGCGTCTTTTTCCATCCACGGAGTCACCTAGTGCAG,8320 fluorescence intensity (a.u.)
18,ATCTTTTTCTACTATCACTATATCATATTCTATTTTTTTTCGGAGTCACCTAGTGCAG,10500 fluorescence intensity (a.u.)
19,GTATGGTACAGCACATTTCTCTGTTCAAGTGTTCATTATGCGGAGTCACCTAGTGCAG,8610 fluorescence intensity (a.u.)
20,ATTCTATACTTTTGTTTCCCTATCATTTGACGCTTTACACCGGAGTCACCTAGTGCAG,10000 fluorescence intensity (a.u.)
21,TTGCTTGTGTTGGGCCGTAGGGTTTTTGTTTTTTTTTTTGCGGAGTCACCTAGTGCAG,8410 fluorescence intensity (a.u.)
